High-throughput results (PubChem)
Bead autofluor – counter-screen for toxin protease inhibitors: compound fluorescence; compound autofluorescence counterscreen, microsphere flow cytometry; hits give high values; fluorescence intensity (test concentration not listed); 360,000 tested, 3.1% active; AID 624483; in the data active means fluorescence intensity above about 16000; inconclusive means no clear call, values can overlap the other calls
BoNT A protease – BoNT A light chain protease inhibition. multiplex microsphere protease substrate cleavage, flow cytometry. inhibition, % at 10 µM. 360,000 tested, 0.17% active; further: plate controls were buffer without enzyme for full effect and enzyme alone for no effect
BoNT F protease – inhibitors of Botulinum neurotoxin F light chain protease; Multiplex microsphere protease cleavage assay, flow cytometry; inhibition, % at 10 µM; 360,000 tested, 0.22% active; AID 588497; in the data active means inhibition above about 35%, passing the limit was not always enough; inconclusive means no clear call, values can overlap the other calls; further: plate controls were buffer without enzyme for full effect and enzyme alone for no effect
Anthrax LF inh2 – inhibitors of Bacillus anthracis lethal factor protease. P15917. multiplex microsphere protease cleavage assay, LF. inhibition, % at 10 µM. 360,000 tested, 0.12% active. AID 588501; further: plate controls were buffer without enzyme for full effect and enzyme alone for no effect
* = called active by the depositor; ? = inconclusive; ! = not confirmed by another sample. Only some compounds are listed: those with a hit (about 3.5% of all), similar ones and a draw of the others. Unless noted, no stated cut-off is given here; in the data, active means inhibition above about 30%; inconclusive means no clear call, values can overlap the other calls; inactive means below that.

SMILES	Bead autofluor	BoNT A protease	BoNT F protease	Anthrax LF inh2
COC(=O)c1ccc(NC(=O)c2ccc(CN3CCOCC3)cc2)cc1	16430*	-0.3	1.6	0.0
CCOC(=O)c1sc(=S)n(-c2ccccc2Cl)c1SC	6821	1.8	5.2	-1.1
CCOc1cc(NC(=S)NCCCN2CCOCC2)c(OCC)cc1NC(=O)CC(C)C	22374*	-1.2	-4.1	-1.2
C[C@H]1CN([C@@H](C)CO)C(=O)CCCn2cc(nn2)CO[C@@H]1CN(C)C(=O)Nc1ccc(-c2cccs2)cc1	4167	-0.1	0.6	-2.1
Cc1cc(C(=O)Nc2ccccn2)cs1	22600*	0.1	0.4	-2.3
Cc1ccc(-c2nc3cc(N)ccc3o2)cc1	23399*	0.5	-0.6	-2.0
OC1(c2cccc(C(F)(F)F)c2)CCN(Cc2nnnn2Cc2ccccc2)CC1	2645	-0.4	5.0	-0.9
COCCNC(=O)c1ccc(N2CC3CC(C2)c2cccc(=O)n2C3)c(NC(=O)c2ccccc2Cl)c1 (centres undefined)	3732	0.1	3.6	-6.8
COc1cc(OC)c(-c2nnc(-c3ccc(OC)c(OC)c3OC)o2)cc1OC	23443*	-1.2	-3.4	-4.2
COC(=O)C1=C(C)NC(C)=C(C(=O)OC)C1c1ccc(N(C)C)cc1	23084*	?	-2.2	-0.2
C=CCn1c(SCc2nc3ccccc3[nH]2)nnc1-c1cccc(OC)c1	22532*	0.7	2.5	5.6
COc1ccc(S(=O)(=O)N2CCOCC2)cc1NC(=O)Cc1ccc(F)cc1	4286	-0.2	8.2	-3.4
CC(NS(=O)(=O)c1cccc(C(=O)N(C)Cc2ccc(N3CCOCC3)cc2)c1)c1ccccc1 (centres undefined)	3796	0.2	2.5	10.4
CC(=O)Nc1cccc(-c2nnc(SCC(=O)N3CCCCC3)n2C)c1	24749*	-1.9	-3.2	-0.2
COc1ccccc1NC(=O)c1ccc2nc(-c3ccccc3)c(-c3ccccc3)nc2c1	20872*	?	2.4	-4.7
Cc1cc(C)n(CC(=O)NN)n1	4225	0.0	-0.6	-0.1
Cn1nnc(NC(=O)CSc2ccc(Cl)cc2)n1	4755	0.9	-17.7	-1.1
CN(C)CCNC(=O)Nc1ccc(Cl)c(Cl)c1	24214*	-2.2	-1.4	-0.7
COc1ccc(C(C)=O)cc1Cn1c(C)c(C(=O)NC2CC2)sc1=O	5711	-0.1	-1.2	-1.2
O=C1C2C(C(=O)N1c1ccncc1)C1C=CC2C12CC2 (centres undefined)	3084	-0.3	0.5	-1.7
CCCCn1c(O)c2n(c1=O)Cc1ccccc1N=C2c1ccc(C)cc1	5901	-0.6	-4.6	-6.1
CC(C)Nc1oc(Cc2cccc3ccccc23)nc1C#N	24202*	?	1.1	-3.7
O=c1ccnc(SCn2nnc3ccccc3c2=O)[nH]1	21117*	3.3	3.1	-0.7
CNC(=O)c1nn(C)c(=O)[nH]c1=O	2941	0.6	7.1	2.2
COc1ccc(Br)cc1C(=O)Nc1ccccc1N1CCCC1	6629	-1.5	-14.4	-0.7
SMILES	Bead autofluor	BoNT A protease	BoNT F protease	Anthrax LF inh2
CN(CCc1ccccc1)C(=O)c1cccc(NC(=O)Cc2cccc(NC(=O)C3CCCN(C(=O)C4CCCC4)C3)c2)c1 (centres undefined)	4121	-0.4	-2.6	-1.2
COc1ccc(C(CNC(=O)C2CCN(S(=O)(=O)c3ccc(F)cc3)CC2)N(C)C)cc1 (centres undefined)	3363	2.6	1.8	-2.5
CCOC(=O)NC1(C(F)(F)F)C(=O)N(Cc2ccccn2)C2=C1C(=O)CC(C)(C)C2 (centres undefined)	16536*	-0.9	-4.6	-0.6
CCNC(=O)C1(C)CCCN1Cc1c(F)cccc1F (centres undefined)	3119	-0.6	0.4	-6.3
COc1cc(COc2ccc3c(C)c(CCC(=O)O)c(=O)oc3c2)cc(OC)c1OC	3610	-1.3	-14.1	-4.7
Nc1c(S(=O)(=O)c2cccc(Cl)c2)c2nc3ccccc3nc2n1CCN1CCOCC1	16491*	0.0	-4.7	-4.6
Cn1nc(-c2ccc(C(=O)N3CCN(CCO)CC3)cc2)c2ccccc2c1=O	21691*	?	4.0	-0.8
O=c1[nH]c2cc3c(cc2cc1C(c1nnnn1Cc1ccccc1)N1CCCCCC1)OCCO3 (centres undefined)	17658*	9.3	12.0	4.6
COc1ccc(C(=Cc2cc(OC)c(OC)cc2[N+](=O)[O-])C(=O)O)cc1	3786	-0.6	-6.7	3.5
COc1ccc(NC(=O)CN(C)C(C)C(=O)N2CCCCC2)cc1 (centres undefined)	21556*	1.4	4.9	-2.6
CC1CC(=O)Nc2ccccc2N1C(=O)COc1ccccc1C(N)=O (centres undefined)	3731	-0.9	-6.9	-9.3
COC(=O)N(c1ccccc1)P1(=S)OCCO1	4175	0.8	6.4	3.1
C=CCNC(=O)COc1ccc(Br)cc1Cl	20768*	3.7	6.2	-10.1
Cc1cc2ncn(C3CC(=O)N(Cc4ccccc4)C3=O)c2cc1C (centres undefined)	8036	0.2	1.9	-0.3
Cc1ccn(-c2n[nH]c(C)c2[N+](=O)[O-])n1	4932	-1.5	-4.7	3.3
CCOC(=O)N1CCN(C(=O)c2ccc3c(=O)n(Cc4ccc(Cl)cc4)c(=S)[nH]c3c2)CC1	19158*	1.0	-0.6	-1.7
Cc1noc(NS(=O)(=O)c2ccc(NC(=O)CSc3nnc(-c4ccccc4)n3C3CCCCC3)cc2)c1C	22405*	-1.4	-0.4	-4.0
CCOC(=O)CC(/C(C)=N\O)c1ccccc1 (centres undefined)	21192*	-5.0	-5.2	0.9
Cc1cc(C(=O)OCC(=O)NC(C)c2ccc(F)cc2)c(C)o1 (centres undefined)	3833	0.6	-2.1	-1.5
COc1ccc(CCN2C(=O)CC(Sc3ncccc3C(=O)O)C2=O)cc1OC (centres undefined)	23415*	-0.3	1.0	1.5
CCn1cc(/C=C(\NC(=O)c2ccccc2OC)C(=O)NCCN2CCOCC2)c2ccccc21	2941	0.2	-1.8	-5.1
CCOC(=O)C1CCCN(Cc2cc(Br)c(OC)cc2OC)C1 (centres undefined)	22833*	-0.1	-0.3	-1.4
Cc1[nH]c2ccccc2c1/C=N/NC(=O)c1cccc(S(=O)(=O)Nc2ccccc2Cl)c1	13351	35.4*	-2.7	14.9
CC(C)CCNC(=O)c1ccc2c(c1)ncn2C1CCCCC1	19635*	2.8	5.0	2.5
CC(=O)NCC1(c2ccccc2)CCN(CCCC(=O)c2ccc(F)cc2)CC1	3692	0.0	7.7	3.6
COc1ccc([C@H]2N[C@]3(CCCN(Cc4ccc(C(F)(F)F)cc4)C3=O)[C@H]3C(=O)N(C)C(=O)[C@@H]23)cc1	3720	1.1	-20.6	-6.9
COC(=O)[C@H](CC(C)C)NC(=O)Nc1ccc2c(c1)OCCO2	22561*	-1.2	-1.1	0.7
O=C(CSc1nc2cc3ccccc3cc2[nH]1)Nc1ccc(F)cc1	23788*	?	1.1	-1.1
